A number with no mark means an inactive call. Activity calls are given as the source filed them.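 Rule for the calls, unless noted: active = mean inhibition above 46.68%, the untreated control wells mean plus 3 SD; inactive = the rest.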
What was measured:
[1] = target: Nuclear receptor coactivator 1 (Homo sapiens) (UniProt Q15788); test: SRC1 coactivator transcriptional activity inhibitors, confirmation, cell-based, luminescence, quadruplicate (AID 588820); conditions: HEK293 GAL4-SRC1 luciferase reporter, at 3.6 µM, active compounds read high;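 note: 0% = DMSO wells and 100% = gossypol 36 µM treated wells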
[2] = VP16 transactivation inhibitors, counter-screen for SRC1 inhibitor project, cell-based, luminescence, high throughput (AID 588824; in the data active = inhibition above about 25%); conditions: cell-based VP16 transactivation luciferase luminescence; at 3.6 µM; active compounds read high

Nuclear receptor coactivator 1 (Homo sapiens), sequence (Q15788 whole entry, looked up, the tested form may be a part): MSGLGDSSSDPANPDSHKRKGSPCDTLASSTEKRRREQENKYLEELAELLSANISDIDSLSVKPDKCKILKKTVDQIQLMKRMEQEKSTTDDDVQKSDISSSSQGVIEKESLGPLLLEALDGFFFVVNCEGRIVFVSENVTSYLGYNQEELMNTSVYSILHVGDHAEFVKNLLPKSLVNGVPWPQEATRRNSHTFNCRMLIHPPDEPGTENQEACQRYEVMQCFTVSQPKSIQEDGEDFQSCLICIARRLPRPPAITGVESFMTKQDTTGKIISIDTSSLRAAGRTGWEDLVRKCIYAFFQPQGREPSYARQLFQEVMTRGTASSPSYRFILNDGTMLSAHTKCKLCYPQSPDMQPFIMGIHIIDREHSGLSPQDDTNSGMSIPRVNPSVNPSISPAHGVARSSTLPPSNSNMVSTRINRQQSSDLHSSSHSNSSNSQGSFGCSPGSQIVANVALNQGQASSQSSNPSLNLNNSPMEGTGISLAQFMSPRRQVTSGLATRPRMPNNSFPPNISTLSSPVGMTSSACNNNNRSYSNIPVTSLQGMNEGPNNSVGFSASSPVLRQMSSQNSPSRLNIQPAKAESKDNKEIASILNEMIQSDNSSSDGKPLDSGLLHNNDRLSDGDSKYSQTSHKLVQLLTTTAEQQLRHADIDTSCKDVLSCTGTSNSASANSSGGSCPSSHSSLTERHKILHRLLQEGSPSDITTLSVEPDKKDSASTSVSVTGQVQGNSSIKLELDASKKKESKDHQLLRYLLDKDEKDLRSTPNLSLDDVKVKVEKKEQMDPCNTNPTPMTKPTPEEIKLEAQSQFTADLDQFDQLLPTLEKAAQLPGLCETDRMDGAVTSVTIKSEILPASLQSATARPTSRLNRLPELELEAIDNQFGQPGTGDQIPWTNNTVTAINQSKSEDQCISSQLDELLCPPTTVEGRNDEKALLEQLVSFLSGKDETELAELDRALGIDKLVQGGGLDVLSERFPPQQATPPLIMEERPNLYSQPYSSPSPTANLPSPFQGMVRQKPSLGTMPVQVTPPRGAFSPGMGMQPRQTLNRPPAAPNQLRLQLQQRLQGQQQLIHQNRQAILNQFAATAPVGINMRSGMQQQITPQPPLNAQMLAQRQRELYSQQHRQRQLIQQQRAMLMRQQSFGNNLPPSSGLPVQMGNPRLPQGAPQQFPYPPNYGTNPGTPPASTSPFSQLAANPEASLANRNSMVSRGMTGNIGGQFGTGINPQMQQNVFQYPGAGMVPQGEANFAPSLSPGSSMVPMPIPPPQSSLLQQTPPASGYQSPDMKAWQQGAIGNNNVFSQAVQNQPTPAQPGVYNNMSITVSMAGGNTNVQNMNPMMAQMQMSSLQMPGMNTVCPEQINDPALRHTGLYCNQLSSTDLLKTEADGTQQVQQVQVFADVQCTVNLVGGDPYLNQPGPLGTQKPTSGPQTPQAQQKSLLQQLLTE

Row | SMILES | inhibition [1] | inhibition [2]
1 | NC(=O)c1nsc(C(=O)N(c2ccccc2F)C(C(=O)NCc2ccccc2)c2ccc(O)cc2)c1N (configuration not stated) | -15.1% | 2.13%
2 | COc1ccc(NC(=O)/C(C#N)=C\c2cc(C)n(-c3ccc4c(c3)OCO4)c2C)cc1 | -34.8% | 30.7% (active)
3 | Cn1c(=O)[nH]c(=O)c2c1nc(N1CCCCC1)n2CC(O)COc1ccc([N+](=O)[O-])cc1 (configuration not stated) | -27.8% | -19%
4 | Cc1cc2c(NCc3ccccc3)ncnc2s1 | 5% | 18.8%
5 | CCN1CCN(c2ccc(S(=O)(=O)N3CCOCC3)cc2NC(=O)c2cc(Cl)nc3ccccc23)CC1 | -18.2% | 1.55%
6 | O=C1N=C(N2CCCC2)S/C1=C\C=C\c1ccccc1 | -93.8% | -50.3%
7 | CCOc1ccc(-c2cc(C(=O)Nc3ccc(C)c(NS(C)(=O)=O)c3)[nH]n2)c(C)c1 | -14% | 5.47%
8 | O=C(Nc1ccccc1)c1ccc(S(=O)(=O)NCc2cccnc2)cc1 | -8.68% | 0.28%
9 | COc1ccc(-c2csc(N3CCN(c4cc(C)nc5ccccc45)CC3)n2)cc1OC | -18% | 20.4%
10 | COc1cc(C)c(/C=C(\C#N)C(=O)Nc2ccc(C)cc2)cc1C(C)C | -24% | 0.73%
11 | Fc1ccc2[nH]c3c(NCc4ccccc4)ncnc3c2c1 | 2.59% | 20.2%
12 | OC[C@@H]1CN(Cc2ccc(-c3ccccc3)cc2)C[C@H](n2cnc3c(NCc4ccncc4)ncnc32)O1 | 10.1% | 28.9% (active)
13 | CN(CC(=O)NNC(=O)Cc1ccccc1F)S(=O)(=O)c1ccc(Cl)cc1 | -12.3% | 4.4%
14 | NC(N)=N/N=C/c1ccc(Cl)c([N+](=O)[O-])c1 | -20.2% | -0.27%
15 | COc1cccc(NC2=NC3(CCCCC3)N=C(N)N2)c1 | -9.2% | 9.05%
16 | O=C(Nc1ccccc1N1CCOCC1)c1cc(-c2ccncc2)nc2ccccc12 | -29.7% | 2.98%
17 | O=C(Nc1ccc(Cl)c(Cl)c1)c1cccc(S(=O)(=O)NCc2cccnc2)c1 | 6.28% | 25.9% (active)
18 | Cn1ccnc1SCC(=O)NC1(C#N)CCCCC1 | -19.4% | -3.8%
19 | CC1(C)CC(NCc2ccccc2)CCO1 (configuration not stated) | -24.7% | -4.92%
20 | COc1ccc(C(=O)n2cc(C(=O)c3cc(C)ccc3O)cn2)cc1OC | -3.44% | -0.92%
21 | CN1CCN(c2nc(-c3cccs3)nc3ccccc23)CC1 | 14.3% | 10%
22 | Cn1ncc(Cl)c1C(=O)NCc1cc(C(C)(C)C)n[nH]1 | -8.52% | -4.25%
23 | CCC(CC)C(=O)N(C)c1c(C)nc2c(OCc3ccc(OC(F)F)cc3)cccn12 | -18.2% | 5.06%
24 | Cc1cc(CSc2ccccc2)ccc1NC(=O)c1ccc(CN2CCOCC2)cc1 | -33.7% | 33.4% (active)

Row | SMILES | inhibition [1] | inhibition [2]
25 | c1ccc(-c2nc(NCCCn3ccnc3)c3ccccc3n2)cc1 | -10.8% | -2.43%
26 | N=c1c(C(=O)NCCc2ccccc2)cc2c(=O)n3ccccc3nc2n1CCCN1CCOCC1 | 6.5% | 18.9%
27 | CCC1(c2ccc(F)cc2)NC(=O)N(CC(=O)NCC(=O)Nc2cccc(C)c2C)C1=O (configuration not stated) | 6.24% | 6.8%
28 | Cc1cccc(N2CCN(S(=O)(=O)c3cc(-c4cc(C)no4)ccc3C)CC2C)c1 (configuration not stated) | -10.5% | 33.8% (active)
29 | CNc1snc(C)c1C(=O)OCC(=O)Nc1ccc(C)cc1F | 3.09% | -1.51%
30 | O=C(CSc1nc2ccccc2[nH]1)Nc1cccc(S(=O)(=O)N2CCOCC2)c1 | 3.06% | -4.53%
31 | COc1ccc(CCNc2c3ccccc3nc3ccccc23)cc1OC | -6.86% | 26.2% (active)
32 | O=C(Nc1nc(-c2ccccn2)cs1)c1cccc(-n2cnnn2)c1 | 17.6% | 7.13%
33 | CCC(C)OC(=O)C[N+](C)(C)CCOC1CC2CCC1(C)C2(C)C (configuration not stated) | 5.52% | 2.28%
34 | CN(Cc1cccs1)C(=O)CN1CCN(S(=O)(=O)c2ccc3c(c2)OCCCO3)CC1 | -16.6% | -8.72%
35 | CCC(NC(=O)NC1CCCCC1)c1ccccc1 (configuration not stated) | -16% | -3.88%
36 | CCCn1c(=O)c(C(=O)NC(C)c2ccccc2)c(O)c2ccccc21 (configuration not stated) | -10.4% | -9.6%
37 | COC(=O)c1cc2ccccn2c2c(C(=O)OC)c(C(=O)OC)cc1-2 | -58.3% | -27.2%
38 | CC(C)(C)c1ccc(OCCC(=O)NNC(=O)c2ccncc2)cc1 | -13.7% | -5.17%
39 | CC1CCc2c(sc3ncnc(N4CCOCC4)c23)C1 (configuration not stated) | 40% | 26.6% (active)
40 | CCCCC(=O)NC(c1ccc(N(CC)CC)cc1)c1ccc2cccnc2c1O (configuration not stated) | 69.3% (active) | 63.8% (active)
41 | Cc1sc(NC(=O)c2ccco2)c(C(c2cccnc2)N2CCC(C)CC2)c1C (configuration not stated) | -5.49% | 26.1% (active)
42 | Cc1nn(Cc2cccc(F)c2)c(C)c1NC(=O)c1ccc(COc2ccccc2Cl)cc1 | 31.2% | 46.7% (active)
43 | COCCn1c(C)cc(C(=O)CSc2nc3ccccc3s2)c1C | -45.7% | 6.14%
44 | Nc1ccn(C2OC(CO)C(O)C2O)c(=O)n1 (configuration not stated) | 24.8% | 20.1%
45 | COc1cc(-c2cc3nc(NCc4cccs4)ccn3n2)cc(OC)c1OC | -21.6% | 6.25%
46 | COc1ccc(C(=O)Cn2c(Br)nc3c2c(=O)n(C)c(=O)n3C)cc1 | -2.41% | 11.5%
47 | CC(C)Cn1c(N)c(C(=O)COC(=O)CC23CC4CC(CC(C4)C2)C3)c(=O)n(C)c1=O | 6.72% | 34.8% (active)
48 | CC1CN(c2nc3ccccc3nc2SCC(=O)Nc2cccc(C(F)(F)F)c2)CC(C)O1 (configuration not stated) | -15.1% | 5.85%

Row | SMILES | inhibition [1] | inhibition [2]
49 | Cc1ccccc1N(C(=O)c1csnn1)C(C(=O)NC1CCCCC1)c1ccncc1 (configuration not stated) | -16% | -5.53%
50 | O=C(Nc1cccc(F)c1)/C(=C\c1ccco1)NC(=O)c1ccco1 | -13.4% | -7.03%
51 | COc1ccc(Nc2ncnc3ccc(C)cc23)cc1 | 26.8% | 15.7%
52 | CCOC(=O)c1ccc(S(=O)(=O)N2CCN(C(C)=O)CC2)cc1 | -14.4% | -6.09%
53 | CN1CCN(C(=O)CCN2C(=O)/C(=C/c3cccc(Br)c3)SC2=S)CC1 | 10.7% | 16.9%
54 | COc1ccc(S(=O)(=O)N(C)c2ccc(C(=O)NCc3ccco3)cc2)cc1OC | -12.2% | -0.34%
55 | CC(=O)Nc1ccc(NC(=O)C2Cc3c(-c4ccco4)ccnc3O2)cc1 (configuration not stated) | 3.04% | 8.12%
56 | CCc1ccc(-c2nnn(CCC(=O)OC)n2)cc1 | -2.93% | 9.9%
57 | CC(C(=O)Nc1ccon1)N1C(=O)c2ccccc2S1(=O)=O (configuration not stated) | -3.82% | 11.8%
58 | CCC(C)C(=O)Nc1nc(C)c(-c2csc(Nc3cc(Cl)ccc3OC)n2)s1 (configuration not stated) | -14.5% | -1.24%
59 | COc1ccc(C)cc1S(=O)(=O)N1CCCC(N2CCN(c3ccccc3)CC2)C1 (configuration not stated) | 2.59% | 6.89%
60 | Cc1cccc(N2CC(C(=O)Nc3ccc(S(=O)(=O)Nc4nccs4)cc3)CC2=O)c1C (configuration not stated) | -14.9% | -6.59%
61 | CC(=O)C1=C(C)NC2=C(C(=O)CC(C)(C)C2)C1C (configuration not stated) | 28% | 15.6%
62 | COc1cc2c(cc1OC)CN(CC(=O)Nc1cccc([N+](=O)[O-])c1)CC2 | 4.85% | 6.41%
63 | C[n+]1c2n(c3ccccc31)N=C(c1ccc(Cl)cc1)CS2 | -20.3% | 19.1%
64 | Cn1c(=O)c2[nH]c(Nc3ccccc3)nc2n(C)c1=O | -22.1% | 0.08%
65 | CCN(c1ccccc1)S(=O)(=O)c1cc(C(=O)Nc2ccc(Br)cc2)ccc1F | 16.9% | 23.2%
66 | CC(C)C[C@H](NC(=O)c1nc[nH]c1C(=O)N1CCN(C(=O)OC(C)(C)C)CC1)C(=O)OC(C)(C)C | 21.8% | 78.9% (active)
67 | Cc1nn(CC(=O)N2CCN(c3cccc(C(F)(F)F)c3)CC2)c(=O)c2cccn12 | 23.4% | 8.52%
68 | CCCCC(=O)NC(c1cccc([N+](=O)[O-])c1)c1ccc2cccnc2c1O (configuration not stated) | 13.2% | 24%
69 | COc1cccc(C(c2c(NC(=O)c3ccco3)sc(C)c2C)N2CCOCC2)c1 (configuration not stated) | -6.24% | -1.54%
70 | Cc1oc(C(C)(C)C)cc1C(=O)N1CCN(c2ccc(C(F)(F)F)cn2)CC1 | 0.89% | 15.2%
71 | COc1ccccc1NC(=O)c1cc(S(=O)(=O)NC2CCCC2)ccc1F | 3.42% | 5.69%

Source: PubChem BioAssay
